Measurements from PubChem BioAssay (EPA / NIEHS).
The source made the active and inactive calls. How the source made its calls, unless noted: active means hit-call score of the fitted dose curve at least 0.9, where 1 is the maximum; inactive means score below 0.9.

Experiments:
[1] = read-out: Protein phosphatase 2A (PPP2R4), PTPA (gene 5524); assay: LTEA_HepaRG_PPP2R4: Life Technologies and Expression Analysis (LTEA) Assay for Protein phosphatase 2A (PPP2R4) using HepaRG (AID 2283522); conditions: mRNA level, 48 h; actives raise or lower the signal
Summary of the method: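 HepaRG, 48 h exposure, 8-pt half-log series from 100 uM, 0.5% DMSO vehicle, duplicates. Readout: PPP2R4 mRNA, Fluidigm qRT-PCR, housekeeping-normalized. Bidirectional curve fit vs DMSO baseline.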

[2] = read-out: Phosphatase and tensin (PTEN), PTEN (gene 5728); assay: LTEA_HepaRG_PTEN: Life Technologies and Expression Analysis (LTEA) Assay for Phosphatase and tensin (PTEN) using HepaRG (AID 2283523); conditions: mRNA level, 48 h; actives raise or lower the signal
Summary of the method: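 HepaRG, 48 h exposure, 8-pt half-log series from 100 uM top, 0.5% DMSO vehicle, duplicates. Readout: Fluidigm qRT-PCR of PTEN transcript; housekeeping normalization (ACTB, GAPDH, POLR2A). Gain or loss fitted relative to DMSO baseline.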

[3] = read-out: solute carrier (SLC22A1), SLC22A1 (gene 6580); assay: LTEA_HepaRG_SLC22A1: Life Technologies and Expression Analysis (LTEA) Assay for solute carrier (SLC22A1) using HepaRG (AID 2283524); conditions: mRNA level, 48 h; actives raise or lower the signal
Summary of the method: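 qRT-PCR readout (TaqMan, Fluidigm arrays) of SLC22A1 transcript, normalized to three housekeeping genes; bidirectional curve fit relative to 0.5% DMSO vehicle. Differentiated human HepaRG cells, 48 h chemical exposure, top concentration 100 uM, half-log steps, eight points.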

[4] = read-out: Pyruvate Dehydrogenase Kinase 4 (PDK4), PDK4 (gene 5166); assay: LTEA_HepaRG_PDK4: Life Technologies and Expression Analysis (LTEA) Assay for Pyruvate Dehydrogenase Kinase 4 (PDK4) using HepaRG (AID 2283525); conditions: mRNA level, 48 h; actives raise or lower the signal
Summary of the method: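 HepaRG (human liver line), 48 h chemical exposure, 8-pt half-log CRC top 100 uM, 0.5% DMSO vehicle, duplicates. Readout: TaqMan qRT-PCR of PDK4 mRNA, housekeeping-normalized; gain/loss fit relative to DMSO baseline.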

[5] = read-out: NAD(P)H dehydrogenase [quinone] 1 (NQO1), NQO1 (gene 1728); assay: LTEA_HepaRG_NQO1: Life Technologies and Expression Analysis (LTEA) Assay for NAD(P)H dehydrogenase [quinone] 1 (NQO1) using HepaRG (AID 2283526); conditions: mRNA level, 48 h; actives raise or lower the signal
Summary of the method: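 qRT-PCR read-out (Fluidigm TaqMan), normalized to three housekeeping genes, after 48 h chemical exposure of HepaRG cells. Concentrations: eight points, top 100 uM, half-log steps, 0.5% DMSO vehicle. Gain or loss of signal fitted relative to DMSO.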

[6] = read-out: succinate dehydrogenase complex iron sulfur subunit B (SDHB), SDHB (gene 6390); assay: LTEA_HepaRG_SDHB: Life Technologies and Expression Analysis (LTEA) Assay for succinate dehydrogenase complex iron sulfur subunit B (SDHB) using HepaRG (AID 2283528); conditions: mRNA level, 48 h; actives raise or lower the signal
Summary of the method: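 Readout is SDHB transcript level by qRT-PCR, normalised to three housekeeping genes and fitted bidirectionally against 0.5% DMSO vehicle. Human HepaRG cells were treated for 48 h at up to 100 uM.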

[7] = read-out: Signal transducer and activator of transcription 3 (Homo sapiens) (UniProt P40763); assay: LTEA_HepaRG_STAT3: Life Technologies and Expression Analysis (LTEA) Assay for Signal transducer and activator of transcription (STAT3) using HepaRG (AID 2283529); conditions: mRNA level, 48 h; actives raise or lower the signal
Summary of the method: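 HepaRG, 48 h exposure, 8-pt half-log series (top 100 uM), 0.5% DMSO vehicle, duplicates. Readout: STAT3 transcript by Fluidigm qRT-PCR, housekeeping-normalized; bidirectional fit vs DMSO baseline.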

[8] = read-out: solute carrier (SLCO1B1), SLCO1B1 (gene 10599); assay: LTEA_HepaRG_SLCO1B1: Life Technologies and Expression Analysis (LTEA) Assay for solute carrier (SLCO1B1) using HepaRG (AID 2283530); conditions: mRNA level, 48 h; actives raise or lower the signal
Summary of the method: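 Differentiated human HepaRG cells were exposed for 48 h in serum-free induction medium to eight half-log concentrations, top 100 uM, in 0.5% DMSO. SLCO1B1 mRNA was measured by qRT-PCR, normalized to ACTB, GAPDH and POLR2A, and fitted bidirectionally against DMSO.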

[9] = read-out: sulfotransferase 2A1 (SULT2A1), SULT2A1 (gene 6822); assay: LTEA_HepaRG_SULT2A1: Life Technologies and Expression Analysis (LTEA) Assay for sulfotransferase 2A1 (SULT2A1) using HepaRG (AID 2283531); conditions: mRNA level, 48 h; actives raise or lower the signal
Summary of the method: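 HepaRG human liver cells, 48 h exposure in serum-free induction medium to 8 half-log concentrations topping at 100 µM (0.5% DMSO), duplicate wells. SULT2A1 mRNA measured by TaqMan qRT-PCR, normalized to ACTB/GAPDH/POLR2A; bidirectional fit against DMSO.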

[10] = read-out: Transforming Growth Factor (TGFA), TGFA (gene 7039); assay: LTEA_HepaRG_TGFA: Life Technologies and Expression Analysis (LTEA) Assay for Transforming Growth Factor (TGFA) using HepaRG (AID 2283532); conditions: mRNA level, 48 h; actives raise or lower the signal
Summary of the method: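 qRT-PCR read-out of TGFA transcript, normalized to three housekeeping genes, fitted bidirectionally against 0.5% DMSO baseline. Human HepaRG cultures received chemicals for 48 h at eight half-log concentrations, top 100 uM.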

[11] = read-out: Tumor necrosis factor receptor 1 (TNFRSF1A), TNFRSF1A (gene 7132); assay: LTEA_HepaRG_TNFRSF1A: Life Technologies and Expression Analysis (LTEA) Assay for Tumor necrosis factor receptor 1 (TNFRSF1A) using HepaRG (AID 2283535); conditions: mRNA level, 48 h; actives raise or lower the signal
Summary of the method: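 Differentiated HepaRG cells in serum-free induction medium, exposed 48 h in duplicate to 8 half-log concentrations up to 100 uM in 0.5% DMSO. TNFRSF1A mRNA by Fluidigm TaqMan qRT-PCR, normalized to ACTB, GAPDH, POLR2A; bidirectional fit.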

[12] = read-out: Cellular tumor antigen p53 (Homo sapiens) (UniProt P04637); assay: LTEA_HepaRG_TP53: Life Technologies and Expression Analysis (LTEA) Assay for Tumor Protein P53 (TP53) using HepaRG (AID 2283537); conditions: mRNA level, 48 h; actives raise or lower the signal
Summary of the method: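 Read-out is TP53 transcript level by microfluidic qRT-PCR, normalised to three housekeeping genes and fitted bidirectionally against DMSO. Human HepaRG cells received compounds for 48 h, highest concentration 100 uM.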

[13] = read-out: UDP glucuronosyltransferase (UGT1A6), UGT1A6 (gene 54578); assay: LTEA_HepaRG_UGT1A6: Life Technologies and Expression Analysis (LTEA) Assay for UDP glucuronosyltransferase (UGT1A6) using HepaRG (AID 2283539); conditions: mRNA level, 48 h; actives raise or lower the signal
Summary of the method: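 Differentiated HepaRG cells, ~100,000/well, were exposed for 48 h in serum-free induction medium with 0.5% DMSO to 8-point half-log series topping at 100 uM, in duplicate. mRNA measured by Fluidigm TaqMan qRT-PCR, normalized to ACTB, GAPDH and POLR2A.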

[14] = read-out: X-box binding protein 1 (XBP1), XBP1 (gene 7494); assay: LTEA_HepaRG_XBP1: Life Technologies and Expression Analysis (LTEA) Assay for X-box binding protein 1 (XBP1) using HepaRG (AID 2283540); conditions: mRNA level, 48 h; actives raise or lower the signal
Summary of the method: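 Differentiated human HepaRG cells in serum-free induction medium exposed 48 h in duplicate to eight half-log concentrations up to 100 uM in 0.5% DMSO. XBP1 mRNA measured by Fluidigm TaqMan qRT-PCR, normalized to ACTB, GAPDH, POLR2A; bidirectional fitting against DMSO.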

[15] = LTEA_HepaRG_LDH_cytotoxicity: Cytotoxicity Assessment in the Life Technologies and Expression Analysis (LTEA) Assay (AID 2283563; active means hit-call score of the fitted dose curve at least 0.9, where 1 is the maximum)
Summary of the method: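 Differentiated HepaRG cells in serum-free induction medium, exposed 48 h in duplicate to 8 half-log concentrations up to 100 uM in 0.5% DMSO. Cytotoxicity from LDH measured in spent medium, fit relative to DMSO.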

[16] = read-out: Transforming Growth Factor (TGFB1), TGFB1 (gene 7040); assay: LTEA_HepaRG_TGFB1: Life Technologies and Expression Analysis (LTEA) Assay for Transforming Growth Factor (TGFB1) Transporter using HepaRG (AID 2283533); conditions: mRNA level, 48 h; actives raise or lower the signal
Summary of the method: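 Differentiated HepaRG cells exposed 48 hr in serum-free induction medium to eight half-log concentrations up to 100 uM (0.5% DMSO), duplicate; TGFB1 mRNA by TaqMan qRT-PCR normalised to ACTB, GAPDH, POLR2A; bidirectional fit against DMSO.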

[17] = read-out: UDP glucuronosyltransferase (UGT1A1), UGT1A1 (gene 54658); assay: LTEA_HepaRG_UGT1A1: Life Technologies and Expression Analysis (LTEA) Assay for UDP glucuronosyltransferase (UGT1A1) using HepaRG (AID 2283538); conditions: mRNA level, 48 h; actives raise or lower the signal
Summary of the method: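 HepaRG, 48 h chemical exposure (top 100 uM, half-log 8-pt, 0.5% DMSO vehicle), duplicate wells; qRT-PCR (TaqMan, Fluidigm array) for UGT1A1 mRNA, housekeeping-normalized; bidirectional curve fit vs DMSO baseline.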

[18] = read-out: Thyroid Hormone Responsive (THRSP), THRSP (gene 7069); assay: LTEA_HepaRG_THRSP: Life Technologies and Expression Analysis (LTEA) Assay for Thyroid Hormone Responsive (THRSP) using HepaRG (AID 2283536); conditions: mRNA level, 48 h; actives raise or lower the signal
Summary of the method: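 qRT-PCR read-out (Fluidigm TaqMan), housekeeping-normalized (ACTB/GAPDH/POLR2A). HepaRG, 48 h chemical exposure, 8-pt half-log series from 100 uM in 0.5% DMSO, duplicates. Bidirectional curve fit vs 0.5% DMSO baseline.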

Measured: AC50

Chain of Signal transducer and activator of transcription 3 (Homo sapiens) (P40763 whole entry, looked up): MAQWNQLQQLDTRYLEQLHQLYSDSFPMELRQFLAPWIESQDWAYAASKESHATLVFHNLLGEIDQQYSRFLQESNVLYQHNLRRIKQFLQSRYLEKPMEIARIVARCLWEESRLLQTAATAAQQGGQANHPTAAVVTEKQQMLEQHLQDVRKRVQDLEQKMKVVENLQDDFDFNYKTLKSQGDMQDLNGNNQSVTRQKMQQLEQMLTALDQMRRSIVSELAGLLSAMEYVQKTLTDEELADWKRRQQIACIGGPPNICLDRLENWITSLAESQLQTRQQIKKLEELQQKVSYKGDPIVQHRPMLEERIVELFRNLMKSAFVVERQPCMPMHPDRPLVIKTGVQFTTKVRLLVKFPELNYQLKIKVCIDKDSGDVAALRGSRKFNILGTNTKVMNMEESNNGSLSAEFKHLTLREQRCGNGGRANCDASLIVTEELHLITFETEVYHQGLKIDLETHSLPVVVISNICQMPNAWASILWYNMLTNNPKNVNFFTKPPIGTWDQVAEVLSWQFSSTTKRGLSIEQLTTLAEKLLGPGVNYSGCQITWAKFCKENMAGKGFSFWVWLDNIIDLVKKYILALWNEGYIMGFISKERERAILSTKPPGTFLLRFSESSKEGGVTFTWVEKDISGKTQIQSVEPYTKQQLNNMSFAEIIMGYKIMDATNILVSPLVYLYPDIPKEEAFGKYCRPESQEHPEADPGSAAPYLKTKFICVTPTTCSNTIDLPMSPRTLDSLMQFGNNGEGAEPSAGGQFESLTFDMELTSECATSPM
Chain of Cellular tumor antigen p53 (Homo sapiens) (P04637 whole entry, looked up): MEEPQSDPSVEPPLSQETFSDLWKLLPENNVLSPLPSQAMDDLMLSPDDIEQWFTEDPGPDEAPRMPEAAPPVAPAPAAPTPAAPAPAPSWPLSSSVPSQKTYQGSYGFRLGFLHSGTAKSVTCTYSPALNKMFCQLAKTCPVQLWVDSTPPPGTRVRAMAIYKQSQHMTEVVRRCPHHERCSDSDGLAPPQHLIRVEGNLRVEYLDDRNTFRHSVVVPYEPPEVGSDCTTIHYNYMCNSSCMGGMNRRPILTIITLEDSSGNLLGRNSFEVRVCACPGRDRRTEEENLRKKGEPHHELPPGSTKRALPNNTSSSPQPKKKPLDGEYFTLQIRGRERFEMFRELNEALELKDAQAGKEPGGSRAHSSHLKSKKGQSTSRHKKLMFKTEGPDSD

COCC(C)OCC(C)OCC(C)O (stereo not drawn)
inactive: [1] | [2] | [3] | [4] | [5] | [6] | [7] | [8] | [9] | [10] | [11] | [12] | [13] | [14] | [15]

C[C@]12CC[C@@H]3c4ccc(O)cc4CC[C@H]3[C@@H]1CC[C@H]2O
inactive: [1] | [2] | [4] | [5] | [6] | [7] | [10] | [11] | [12] | [13] | [14]
active: [3] 71.1 µM | [8] 77.5 µM | [9] 6.71 µM | [16] 50 µM | [17] 2.42 µM

O=C(O)c1ccccc1-n1cc(C(=O)O)c(=O)c2cc(Nc3c(F)cc(F)cc3Cl)c(Cl)cc21
active: [11] 31.9 nM | [13] 90.4 nM
inactive: [1] | [2] | [3] | [4] | [5] | [6] | [7] | [8] | [9] | [10] | [16] | [18] | [12] | [17] | [14] | [15]

O=c1ccc2ccccc2o1
inactive: [1] | [2] | [3] | [4] | [5] | [6] | [7] | [8] | [9] | [10] | [16] | [11] | [12] | [13] | [14] | [15]

CCN(Cc1cccc(S(=O)(=O)O)c1)c1ccc(C(=C2C=CC(=[N+](CC)Cc3cccc(S(=O)(=O)O)c3)C=C2)c2ccccc2S(=O)(=O)[O-])cc1
inactive: [1] | [2] | [3] | [4] | [5] | [6] | [7] | [8] | [9] | [10] | [11] | [18] | [12] | [17] | [13] | [14] | [15]

CN1C(=O)CC[C@H]1c1cccnc1
inactive: [1] | [2] | [3] | [4] | [5] | [6] | [7] | [8] | [9] | [10] | [16] | [11] | [12] | [13] | [14] | [15]
